# Source: PubChem BioAssay
# Test: small molecules captured by biotinylated probe aFSTL3 – biochemical, small-molecule microarray, fluorescence 635/667, stem cell growth factor project, primary screen (AID 1064);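 also: measures binding of the biotinylated anti-FSTL3 antibody to printed compounds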
# Conditions: higher = more signal
row,Structure (SMILES),composite z-score
1,C[C@@H]1CCC2C(=O)N(Cc3ccccc3)C[C@@H](O)CN2[C@H]1c1ccc(Br)cc1 (some centres not stated),-0.364
2,CCOC(=O)CCN1C(=O)[C@H]2[C@H]3[C@H](O)[C@H](O)CC(=O)[C@H]3CC[C@H]2C1=O,-0.554
3,C#CCCCON=C1C[C@@H](O)[C@@H](O)[C@@H]2[C@@H]3C(=O)N(CCC(=O)OCC)C(=O)[C@@H]3CC[C@@H]12,1.93
4,O=C1[C@H]2[C@H]3[C@H](O)[C@H](O)CC(=NOCc4ccccc4)[C@H]3CC[C@H]2C(=O)N1C[C@@H]1CCCO1,-0.493
5,C#CCCCON=C1C[C@@H](O)[C@@H](O)[C@@H]2[C@@H]3C(=O)N([C@@H](C)c4ccccc4)C(=O)[C@@H]3CC[C@H]12,-0.196
6,CCOC(=O)[C@H](Cc1ccccc1)NC(=O)CCC1CC(OC(=O)NCc2ccc3c(c2)OCO3)CC2(CCCC(COC(=O)NCc3cccc(C(F)(F)F)c3)O2)O1 (some centres not stated),-0.353
7,C=CC[C@@H]1C=C[C@H](ON=C(C)CCN2CCc3nc(CC)c(CC)cc3C2)[C@@H](CO)O1,0.332
8,O=C1C2C=CC(C(O)c3ccc([N+](=O)[O-])cc3)N(Nc3ccc([N+](=O)[O-])cc3)C2C(=O)N1c1ccccc1 (configuration not stated),0.25
9,CC(C)[C@H](NC(=O)OC(C)(C)C)[C@@H](O)CC(=O)OC(C)(C)C,-0.273
10,NCCCCCNC(=O)[C@@H]1C[C@@H]2C(=O)N3CCC[C@H]3C(=O)N2[C@@H]1c1cccc(OCCO)c1,2.37
11,COC(=O)CC=C[C@H](C)[C@@H](OCc1ccccc1Br)C(C)C,-0.188
12,COc1ccc([Si](C)(C)[C@H]2[C@H](CCO)O[C@@]3(C(=O)N(Cc4cccc(NC(=O)[C@H](C)O)c4)c4ccccc43)[C@@H]2C)cc1,-0.456
